Rows were chosen to be rich in hits. Some 0.24% of all compounds tested hit in one or more screens of this group.
TSHR antag = Antagonists of the Thyroid Stimulating Hormone Receptor: HTS campaign; Thyrotropin receptor (Homo sapiens), P16473; TSHR-expressing cells, TSH-stimulated cAMP HTRF, 2 h; active compounds read low; activity change, negative = inhibition, % at 11.5 µM; 330,000 compounds, 0.2% hits; AID 504810, 2011;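 active = activity change below a set negative limit, meaning inhibition stronger than a set level, cut at about -70% in these data; inconclusive = activity change between two set negative limits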
Target sequence (P16473 whole entry, looked up): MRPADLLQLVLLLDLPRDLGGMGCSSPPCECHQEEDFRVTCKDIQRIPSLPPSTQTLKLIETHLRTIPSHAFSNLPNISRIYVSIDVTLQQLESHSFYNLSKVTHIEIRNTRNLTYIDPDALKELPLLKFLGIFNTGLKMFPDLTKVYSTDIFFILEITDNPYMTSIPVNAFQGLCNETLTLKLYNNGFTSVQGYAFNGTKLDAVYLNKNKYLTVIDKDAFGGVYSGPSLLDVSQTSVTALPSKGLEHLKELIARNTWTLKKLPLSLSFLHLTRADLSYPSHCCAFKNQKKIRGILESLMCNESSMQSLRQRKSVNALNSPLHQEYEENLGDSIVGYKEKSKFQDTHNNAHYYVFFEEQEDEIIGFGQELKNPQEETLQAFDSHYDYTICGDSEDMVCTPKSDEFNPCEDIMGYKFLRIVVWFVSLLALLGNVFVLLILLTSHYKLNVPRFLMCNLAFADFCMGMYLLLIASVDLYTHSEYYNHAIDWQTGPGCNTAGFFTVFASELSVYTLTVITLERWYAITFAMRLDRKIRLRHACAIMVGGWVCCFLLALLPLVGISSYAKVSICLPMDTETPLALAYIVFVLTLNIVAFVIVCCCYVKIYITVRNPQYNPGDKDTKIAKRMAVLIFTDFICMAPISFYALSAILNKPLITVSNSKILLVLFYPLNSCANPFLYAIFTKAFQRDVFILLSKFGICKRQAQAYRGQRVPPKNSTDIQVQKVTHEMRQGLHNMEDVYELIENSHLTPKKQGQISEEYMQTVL
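TSHR-expressing cells were treated with compounds, then stimulated with TSH at EC80 (4nM final) for 2 hours at 37 deg C. Cellular cAMP was measured by HTRF competition between lysate cAMP and cAMP-d2 for a cryptate-labelled anti-cAMP antibody.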
TCR activator = Activators of T cell receptors: qHTS campaign; primary human leukocytes, anti-CD3, IL-2 HTRF, 48 h; 330,000 tested, under 10 active; Potency, µM (titrated, usually from 9.22 µM), usual class: activators
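TCR engagement came from a-CD3 beads alone, with compounds added to primary human leukocytes for 48 hr. Secreted IL-2 bridged europium cryptate- and d2-labelled anti-IL-2 antibodies, giving FRET emission at 665nm after 320nm excitation.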
Integrin act MD = qHTS for Activators of Integrin-Mediated Alleviation for Muscular Dystrophy. alpha7betagal myoblasts, beta-gal FDG fluorescence, 48 h. Potency, µM (top dose mostly 38.3 µM), actives largely listed as activators. 350,000 compounds, 0.064% hits. AID 624291, 2012; note: nearly all actives have a fitted effect of over 60% in size
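Alpha7betagal+/- myoblasts (passage 13) were plated 16-24 hr, then exposed to compounds (1:260 dilution of DMSO stock) for 48 hours at 37C. After MPER lysis, β-galactosidase reporter activity was read as FDG fluorescence (ex 480/em 540) after 30 minutes.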
Eya2 phos inh = qHTS Assay for Inhibitors of the Phosphatase Activity of Eya2; Potency, µM (highest dose often 76.9 µM), hits mostly inhibitors; 330,000 compounds, 0.006% hits; recombinant Eya2, OMFP fluorescence dephosphorylation (OMFP is methylfluorescein phosphate)
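Eya2 (0.2 uM) preincubated 10 min at ambient with compound, then OMFP substrate added at 50 uM; 10 min reaction in 50 mM HEPES pH 7.5, 50 mM NaCl, 5 uM MgCl2, 0.05% BSA, 1 mM DTT. Fluorescence read at Ex 485/Em 525 nm.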
Of the large screens only hits and unclear results are named; the others gave an inactive call. Unless noted, calls come from the whole dose curve; as a rule, active = well fitted curve in the direction sought with a large enough effect; inconclusive = small, poorly fitted or top-dose-only effect, or another doubt; inactive = no such curve, though single readings can be large; an effect the other way counts as inactive or inconclusive.

COc1ccccc1C(=O)COC(=O)/C=C/c1ccccc1	TSHR antag -93
COc1ccc(C)cc1NC(=O)c1ccccc1NS(=O)(=O)c1ccc(Cl)s1	TSHR antag -76.3
O=C(NCCc1ccccc1)c1ccc2c(=O)[nH]c3c(C(=O)NCC4CCCO4)sc(=S)n3c2c1 (stereo not drawn)	TSHR antag inconclusive
O=C(CCc1ccccc1)c1nnc(-c2ccccc2)o1	Integrin act MD 10µM
O=C1OC(c2ccccc2)(N(Nc2ccccc2)c2ccccc2)c2ccccc21 (stereo not drawn)	none (no result: TSHR antag, TCR activator, Eya2 phos inh)
O=S(=O)(NC(=NC1CCCCC1)c1ccccc1F)c1ccccc1	Integrin act MD 10µM
c1ccc2c(c1)CC(N1CCN(c3cccc4c3OCCO4)CC1)C2	none (no result: TCR activator, Integrin act MD)
O=c1onc2n1-c1cc(Br)ccc1OC2	none (no result: TCR activator, Integrin act MD)
CCN(C(=O)CSc1nnc(-c2ccccc2)o1)c1c(N)n(Cc2ccccc2)c(=O)[nH]c1=O	TSHR antag -108.5
COc1ccc(NC(=S)N(CCCN2CCOCC2)C(C)c2cc3cccc(OC)c3o2)cc1 (stereo not drawn)	TSHR antag -75.9
CC1(C)CC(=O)C2=C(C1)O[C@@]1(c3ccsc3)Cc3cc(C#N)ccc3C2O1	none (no result: TSHR antag, TCR activator, Integrin act MD)
Cc1cccc2c1NC(=O)C2(c1ccc(O)cc1)c1ccc(O)cc1	TSHR antag -81
Cc1cc(C(=O)COC(=O)c2ccc(O)cc2O)c(C)n1-c1ccccc1	TSHR antag inconclusive
O=C(O)c1ccc2c(c1)C(=O)N([C@@H](Cc1ccc(O)cc1)C(=O)O)C2=O	none (no result: TCR activator, Integrin act MD)
COC(=O)c1nc2n(n1)C(c1cccc(Cl)c1)C1=C(CCCC1=O)N2 (stereo not drawn)	TSHR antag -85
CC(C)CN=Cc1c(O)c([N+](=O)[O-])cc2oc3c(c12)CCCC3	TSHR antag -85
Cc1ccc(NC(=O)COc2ccccc2CNC(C)(C)CC(C)(C)C)cc1	Integrin act MD 14µM
CCCCNC(=O)c1sc(=S)n2c1[nH]c(=O)c1ccccc12	TSHR antag -73.9
COc1ccc(C(=O)Nc2cccc(NC(=O)c3cccs3)c2)cc1OC	TSHR antag -129.6
N#Cc1ccccc1S(=O)(=O)N1CCN(C(=O)CN(Cc2ccco2)Cc2cccs2)CC1	none (no result: TSHR antag, TCR activator, Eya2 phos inh)
COc1ccc2cc(/C=C3\SC(=S)NC3=O)c(N3CCOCC3)nc2c1	TSHR antag -80
CCCCN(CCCC)c1ncnc2nc[nH]c12	none
COC(=O)c1cc(-c2ccc(Br)cc2)n[nH]1	none
Nc1ccc2cc3[nH]c4cc(N)ccc4c3nc2c1	none (no result: TSHR antag, Eya2 phos inh)
CCCC[C@]12Cc3ccccc3C(O1)c1c(cc(-c3ccccc3)oc1=O)O2	none (no result: TSHR antag, TCR activator, Integrin act MD)
O=S(=O)(Nc1cccc(-n2cnnn2)c1)c1ccccc1C(F)(F)F	TSHR antag -136.0
Cc1cc(-c2ccccc2)n2nc(N)nc2n1	Integrin act MD 13µM
COc1ccccc1N1CCN(C(=O)CN2C(=O)c3cccc4cccc(c34)C2=O)CC1	Eya2 phos inh inconclusive
O=C(O)c1cccc(NC2=C(Cl)C(=O)c3ccccc3C2=O)c1	TSHR antag -83.4
CCCCCCCCCCCCCCCCCCNC(=O)OCC(COP(=O)([O-])OCC[n+]1ccsc1)OC (stereo not drawn)	none (no result: TCR activator, Integrin act MD)
COc1ccc(CNC(=O)CCS(=O)(=O)c2cc3c(cc2Cl)NC(=O)CO3)cc1	TSHR antag -119.5

Screens deposited in PubChem by National Center for Advancing Translational Sciences (NCATS).
